Results filed as inconclusive are left out. A number with no mark means an inactive call. Calls follow the shape of the dose curve; as a rule, active = well fitted activation curve with a large enough effect; inconclusive = small, poorly fitted or top-dose-only effect; inactive = no such curve, though single readings can be large or run the other way. Numbered stars: 1 amine (or outer) side, 2 acyl side, 3 side chain; on linkers, the order of the positions; unused ones are H or OH. Square brackets hold non-standard residues; d marks the D form. Peptide text beside a SMILES is read from it. X1 = CCCCCCCCCC(=O)[C@H](C(=O)[*:2])[C@@H]1CNC(=O)[C@@H](N[*:1])CS1
Target: Nuclear receptor subfamily 1 group I member 3 (Homo sapiens) (UniProt Q14994)
Sequence (Q14994 whole entry, looked up): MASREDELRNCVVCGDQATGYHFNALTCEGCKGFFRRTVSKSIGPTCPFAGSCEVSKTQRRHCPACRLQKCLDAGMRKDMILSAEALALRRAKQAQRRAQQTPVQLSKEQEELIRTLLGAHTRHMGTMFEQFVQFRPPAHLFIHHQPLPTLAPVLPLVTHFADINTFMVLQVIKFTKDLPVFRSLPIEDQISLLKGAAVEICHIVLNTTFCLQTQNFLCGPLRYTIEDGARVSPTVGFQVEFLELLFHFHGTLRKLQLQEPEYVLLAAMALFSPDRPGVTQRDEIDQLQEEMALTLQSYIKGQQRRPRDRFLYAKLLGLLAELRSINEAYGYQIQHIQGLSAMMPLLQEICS
Assay: qHTS for Constitutive Androstane Receptor (CAR) Agonist screened against the NCATS CANVASS Library (AID 1347373);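 also: every well also contained 1.5 µM PK11195 alongside the test compound; 0% is about no effect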
Conditions: HepG2-hCAR-CYP2B6 luciferase reporter, ONE-Glo luminescence; series mostly up to 46.1 µM; activation: at the top concentration
Description: Natural products and their derivatives continue to be wellsprings of nascent therapeutic potential. However, many laboratories have limited resources for biological evaluation, leaving their previously isolated or synthesized compounds largely or completely untested. To address this issue, the Canvass library of natural products was assembled (https://tripod.nih.gov/canvass), in collaboration with academic and industry researchers, for quantitative high-throughput screening (qHTS) across a diverse set of cell-based and biochemical assays. The pure (>85% purity by liquid chromatography/mass spectrometry [LC/MS]) Canvass library of 346 natural products were submitted by 45 academic laboratories and companies around the world. We collected pure natural products to circumvent deconvolution and structure elucidation due to time and resource limitations. The library was formatted into 1536-well plates and evaluated in 50 qHTS (in an 11-pnt concentration series) bioassays with broad scope of disease-relevant mechanisms. The resulting data set from 50 different assays was then systematically analyzed to identify overall trends and specific natural products with interesting biological activities. Reported herein are the results of each individual qHTS and their corresponding assay protocol. The constitutive androstane receptor (CAR) is a nuclear receptor which regulates multiple drug metabolizing enzymes (DMEs) and transporters. Activating CAR will generally increase the transcription and subsequent translation of CYP2B6 and CYP3A4. These two DMEs represent about 50% of the drug metabolizing potential in the body. […] Recently, there have also been studies performed indicating CARs role in energy metabolism and cancer therapy. Therefore, inducing or inhibiting CAR's activity could have a potential effect on diabetes and/or cancer. National Center for Advancing Translational Sciences (NCATS), Rockville, MD National Institute of Health (NIH), Bethesda, Maryland
Material: A double-stable (hCAR and CYP2B6-2.2kb) transfected cell line, derived from human hepatoma (HepG2) cells, was utilized for the duration of the quantitative high-throughput screens. The HepG2-CYP2B6-hCAR cells suspended in DMEM culture medium supplemented with 10% FBS, 5 ug/mL blasticidin, 0.5 mg/mL geneticin, 100 U/mL penicillin and 100 ug/mL streptomycin. CAR Agonist assay protocol: 1. In a 1536 well, tissue culture treated white solid bottom plates (Greiner Bio-One North America), 4 uL of engineered HepG2-hCAR-CYP2B6 cell solution (final concentration 2500 cells / well) was dispensed using the Multidrop Combi dispenser (Thermo Fisher Scientific). 2. The assay plates were incubated for 4hr at 37C, 5% CO2 to allow the cells to acclimate and attach. 3. Compounds were pin transferred (~23 nL volume) to the assay plates via Wako Pin-tool (Wako Automation, Richmond VA) equipped with a 1536 pin head. The compounds were transferred to columns 5-48 resulting in a final concentration ranging from 0.6nM to 92uM. 4. One uL of PK11195, was added using a Flying Reagent Dispenser to generate a final concentration of 1.5uM PK11195 inside each well. 5. The assay plates were incubated at 37C, 5% CO2 for 24hr. 6. To measure cell viability, 1 uL of CellTiter-Fluor (Promega) reagent was then added to the assay plates (column 1-48, rows 1-32). The assay plates were incubated for 1hr at 37C, 5% CO2. 7. A first readout of fluorescence signal was acquired via the ViewLux (PerkinElmer) plate reader using a FITC dichroic mirror, excitation 405/10 nm filter, and emission 540/25 nm filter; and using 65 light energy, 1 second exposure, and 2x binning settings. 8. To measure CAR activation, 4 uL of ONE-Glo reagent (Promega) was added to the assay plates (column 1-48, rows 1-32). The assay plates were further incubated at room temperature for 30 min. 9. A second readout of luminescence signal was acquired via the ViewLux plate reader using a clear emission filter, 10 second exposure, 2x binning settings. […]

SMILES	activation
O=Cc1ccc2n1C[C@@]1(C[C@H](O)[C@H](O)CO1)OC2	-3.82%
C/C=C/C=C/C1(O)C2C=C3C(=O)CC45C(=O)C(O)=C(C)C(=O)C4C1C1(C(=O)C(O)=C(C)C(=O)C351)C2C (stereo not given)	6.78%
CC(=O)O[C@H]1CC[C@@]2(C)C(CC[C@]3(C)C2CC=C2C4CC(C)(C)CC[C@]4(C)CC[C@]23C)C1(C)C (stereo not given in full)	-1.84%
C[C@@]12CCC[C@@](C)(C(=O)O)[C@H]1C[C@@H](O)[C@]13C[C@H]4C[C@H](O[C@@]4(C)C1)[C@@H]23	3.46%
CC[C@@H]1C[C@@]2(CC)OC(=O)[C@@]3(CC)OC(=O)[C@@H]1[C@@H]23	12.6%
C/C1=C\CC(=O)/C=C/C=C\c2csc(n2)[C@@H](C)NC(=O)C[C@@](S)([C@@H](C)C(=O)O)CC1	8.76%
CCCCCC[C@H](CCCCC[C@@H](O)C(N)=O)OC(=O)[C@@H]1CC=CN1C(=O)c1ccccc1O	-3.71%
C[C@@H]1C(=O)[C@]23CC[C@H]1C[C@]21O[C@H]2C(C)(C)C=CC(=O)[C@]23COC1=O	8.29%
COc1ccc2oc3c(OC)c(OC)c(OC)c(OC)c3c(=O)c2c1	7.45% [at 9.19 µM]
C/C=C1/CC[C@@H]2c3[nH]c4ccccc4c3CCN2C1	10.6%
CCC[C@@H](C)/C=C(\C)[C@H](O)[C@H](C)/C=C/CC[C@@H](O)[C@H](C)[C@H](O)[C@H](C)[C@H](O)[C@H](C)[C@H]1O[C@H]([C@H](C)C(=O)O)CC[C@@H]1C	-7.53%
COc1cc(/C=C2/C(=O)N(c3ccc(O)cc3C(=O)O)[C@H](c3ccc(O)c(OC)c3)C2C(=O)Nc2ccc(O)cc2C(=O)O)ccc1O (stereo not given in full)	1.11%
C=CC(=C)CC[C@]1(C)[C@H]2C[C@H](OC(=O)C(C)CC)C=C3[C@H](OC(C)=O)O[C@H](OC(C)=O)[C@@]32[C@H](OC)C[C@@H]1C (stereo not given in full)	-19.8% [at 91.4 µM]
CCCCCCCCCCCCCCC[C@H](O)C[C@@H](O)C[C@@H](O)C[C@@H](O)C[C@@H](O)C[C@H]1CC=CC(=O)O1	-26.2%
O=Cc1ccc2n1C[C@@]1(OC2)O[C@H](CO)[C@@H](O)[C@@H]1O	-4.15%
CN1CC[C@]2(c3cccc4c3N[C@@H]3N(C)CC[C@]43[C@@]34CCN(C)[C@@H]3Nc3c([C@]56CCN(C)[C@H]5Nc5ccccc56)cccc34)c3ccccc3N[C@H]12	-25.4%
CS/C=C/C(N)=O	1.73%
C=C1C(=O)O[C@H]2[C@H]1CC/C(CO)=C\CC[C@@]1(C)O[C@@H]21	-20.3%
CN1CCc2cc3c(c4c2[C@H]1[C@@H](O)c1ccccc1-4)OCO3	-12.9%
O=C(O)CC1OC(=O)c2c(O)cccc21 (stereo not given)	2.14%

SMILES	activation
C=CC(C)(C)C(=O)[C@@H](C)[C@@H]1CC[C@](C)(C=C)O1	2.37%
C=C1/C=C\C(CCC)=C\c2csc(n2)C(C)NC(=O)C[C@@]2(CC(=O)O)CCC(=C)[C@H](C1)S2 (stereo not given in full)	-1.55%
CC(=O)NC[C@@H]1O[C@H](CC/C=C(C)/C(C)=C/C=O)[C@H](C)C[C@H]1O	13.3%
Cc1cc(O)cc2oc(C[C@H](C)O)cc(=O)c12	4.73%
CO[C@@H]1C[C@@H](C[C@H]2CC[C@H](C)[C@H]([C@@H](C)C(=O)O)O2)O[C@]2(O[C@](C)([C@H]3CC[C@@](C)([C@@H]4O[C@@H]([C@H]5O[C@](C)(O)[C@H](C)C[C@@H]5C)C[C@@H]4C)O3)C[C@H]2C)[C@@H]1C	-27.4%
COc1ccc(CCCc2cc(O)c(OC)c(O)c2)c(O)c1O	9.77%
C[C@@]12CCC[C@@](C)(C(=O)O)[C@H]1CC[C@]13C[C@H]4C[C@H](O[C@@]4(C)C1)[C@H]32	4.02%
Oc1ccc(/C=C2/c3cc(O)cc(O)c3C(c3ccc(O)cc3)[C@H]2c2cc(O)cc(O)c2)cc1 (stereo not given in full)	3.44%
CCCCCCCCCCCCCCCC(=O)OC/C=C(\C)CCCC(C)CC(C)C(C)C (stereo not given)	1.48%
CC1C(=O)C23CCC1C[C@]21O[C@@H]2C(C)(C)C=CC(=O)[C@@]23COC1=O (stereo not given in full)	4.06%
CC(O)/C=C/C1(O)C(C)(C)CC(O)CC1(C)O (stereo not given)	-0.743%
C=C1C[C@@]23C=CC(=O)[C@@](C)(CCCC(C)C(=O)O)[C@@H]2C[C@@H]1CC3 (stereo not given in full)	7.47%
COc1ccc2cc(NC(=O)C3=NO[C@H]4[C@H](O)C=C[C@@H](Cl)[C@@]4(O)C3)c(=O)oc2c1OC	12.4%
CO[C@@H]1[C@H](O)[C@@H](C)O[C@@H](OC[C@@H]2C(C)OC(=O)/C=C/[C@H](C)C(O[C@@H]3O[C@H](C)CC4(OC(=O)O[C@@H]4C)C3O)[C@@H](C)CC(C)C(=O)CC[C@H]3OC23)[C@@H]1OC (stereo not given in full)	2.16%
CCCCCCCCCC(=O)[C@@H]1C(=O)N[C@@H](CC(C)C)C(=O)N[C@H](C)C(=O)N2CCC[C@H]2C(=O)N[C@@H](C(C)C)C(=O)N[C@H]2CS[C@H]1CNC2=O (cyclo(L[dA]PV[X1]))	6.82%
O=C(O)CC1OCc2c(O)cccc21 (stereo not given)	2.35%
C=C[C@]1(C)CC[C@@H]([C@H](C)C(=O)/C=C/C(C)C)O1	14.6%
C=C(C)CC[C@H](Cc1c(O)cc(O)c2c1O[C@H](c1ccc(O)cc1O)CC2=O)C(=C)C	7.04%
CCCCCCC[C@@H](C/C=C/CCC(=O)NCCc1c[nH]c2ccccc12)OC	2.08%
O=c1cc(-c2ccc(O)cc2)oc2c([C@@H]3OC(CO)[C@H](O)[C@@H](O)[C@H]3O)c(O)cc(O)c12 (stereo not given in full)	1.14%
